From PubChem BioAssay AID504329 (Southern Research Specialized Biocontainment Screening …, 2011)
“And” between values parts separate entries of the source, which are not always exact repeats. Identical values can stand only once. In all, about 340,000 compounds went through this assay and about 1,000 (0.29%) were called active. Only a sample is shown. Entries with a potency or affinity are not part of this list. A number with no mark means an inactive call. No stated cut-off is given here; in the data, inconclusive means inhibition above about 27% without an active follow-up result; inactive means below that.

Test: NS1A inhibition, H1N1 influenza, cell based functional assay (AID 504329)
Details: percent inhibition, at 12.5 µM, stronger effect = higher value

Going from `O=C(Oc1cccc(F)c1)c1ccc2c(=O)n3c(nc2c1)CCC3` to `Cn1c(/C(C#N)=C(\O)c2cccc(F)c2)nc2ccccc21`, the inhibition falls from 3.05% to 0.62%.

First: N#CCO/N=C/C(=O)Nc1ccc(F)cc1F
Second: O=C(CSc1nc(=O)n(CCCN2CCOCC2)c2c1CCC2)Nc1ccc(F)cc1F
The inhibition of the first is lower: -11.8% for the first, 0.02% for the second.

Compared with `O=C(O)c1ccc(Nc2nc(-c3ccccc3)nc3ccccc23)cc1`, `O=C(O)c1ccccc1P(=O)(c1ccccc1)c1ccccc1` is higher in inhibition: -15.2% for the first, 7.4% for the second.

First: Cc1ccc2nc(-c3ccc(NC(=O)COC(=O)c4ccco4)cc3)sc2c1
Second: Cc1ccc(NC(=O)COc2ccc(C(=O)c3ccccc3)cc2)c(O)c1
The inhibition of the first is lower: -4.32% for the first, 8.15% for the second.

Compared with `COc1ccc(N(CC(=O)NC2CCCCC2)S(=O)(=O)c2cccnc2)cc1`, `O=C(NCC1CCCN1S(=O)(=O)c1cccs1)c1ccccc1F` (configuration not stated) is lower in inhibition: -1.53% for the first, -4.78% for the second.

Going from `CC(C)n1cnnc1SCC(=O)NC(=O)c1ccccc1` to `O=C(CCCc1ccccc1)Nc1nncs1`, the inhibition rises from -13.7% to 0.92%.

Compared with `CCOC(=O)c1cnc(Cc2ccccc2)[nH]c1=O`, `CCOC(=O)c1cnc(N2CCN(c3ccccc3)CC2)[nH]c1=O` is higher in inhibition: -2.72% for the first, -0.51% for the second.

Going from `O=C(c1cccc(N2C(=O)C3C4C=CC(C4)C3C2=O)c1)N1CCN(c2ccc(F)cc2)CC1` (configuration not stated) to `CC(=O)Nc1ccc(S(=O)(=O)N2CCN(c3ccc(C)c(Cl)c3)CC2)cc1`, the inhibition falls from -2.51% to -15.9%.

Going from `COC(=O)c1ccc(NC(=S)N2CCC(C(N)=O)CC2)cc1` to `CCOC(=O)C1CCN(C(=O)CCNS(=O)(=O)c2cc(Br)cnc2N)CC1`, the inhibition rises from -11.5% to -2.4%.

Going from `O=C(O)c1ccccc1C(=O)O` to `C/C=C(\C)CN1CCN(c2ccccc2)CC1`, the inhibition falls from 3.33% to -6.09%.

Going from `O=C(NCc1ccco1)/C(=C/c1ccc([N+](=O)[O-])cc1)NC(=O)c1ccco1` to `O=C(CSc1ccc(-c2ccccn2)nn1)c1ccc([N+](=O)[O-])cc1`, the inhibition rises from -2.93% to 27.3%.

Going from `Cc1ccc(CN2CCN(Cc3cn(C(C)C)c4ccccc34)CC2CCO)o1` (configuration not stated) to `Cc1ccc(CN2CCNC(=O)C2CC(=O)NCCCn2ncc3ccccc32)o1` (configuration not stated), the inhibition falls from 14.6% to -1.25%.

Going from `Cc1sc2nc(SCC(=O)Nc3cccc(C(=O)O)c3)[nH]c(=O)c2c1C` to `CCOC(=O)C1=C(C)N=c2s/c(=C/c3cccc([N+](=O)[O-])c3O)c(=O)n2C1c1ccc(OC)cc1OC` (configuration not stated), the inhibition rises from -8.26% to 22.2%.

First: CCOC(=O)C1=C(C)N=c2s/c(=C/c3cccc([N+](=O)[O-])c3O)c(=O)n2C1c1cc(OC)c(OC)c(OC)c1 (configuration not stated)
Second: COc1ccc(/C=C2/Sc3ccc(C(=O)NCCCN4CCOCC4)cc3NC2=O)cc1OC
The inhibition of the first is higher: 20.1% for the first, 9.94% for the second.

Going from `CCc1ccc(C(=O)C(C)OC(=O)CNS(=O)(=O)c2ccc(C)cc2)cc1` (configuration not stated) to `CCN1CCCC1CNC(=O)c1ccc2c(c1)NC(=O)/C(=C\c1ccc(C)cc1)S2` (configuration not stated), the inhibition rises from -0.69% to 21.9%.

Compared with `COc1cc(C=C2C(=O)c3ccccc3C2=O)ccc1O`, `COc1ccc(C=C2C(=O)c3ccccc3C2=O)cc1O` is higher in inhibition: -20.5% for the first, 16.6% for the second.

First: CCn1c(C)nc2cc(C(=O)NN=Cc3ccccc3OC(F)F)ccc21
Second: CCN(CC)CC(O)Cn1c(C)c(-c2ccccc2)c2cc([N+](=O)[O-])ccc21 (configuration not stated)
The inhibition of the first is lower: -6.28% for the first, 27.4% for the second.

Compared with `CCCN1CCC(=O)N(CCOc2ccccc2)CC1`, `CC(C)CN1CCC(=O)N(CCOc2ccccc2)CC1` is higher in inhibition: -8.48% for the first, 2.95% for the second.

Going from `Cc1ccc(-n2c(O)c(C=NC3CCS(=O)(=O)C3)c3ccccc3c2=O)c(C)c1` (configuration not stated) to `CC(C)n1c2ccccc2c2cc([N+](=O)[O-])ccc21`, the inhibition falls from 9.46% to 3.2%.

Compared with `c1cncc(CSc2ccc(-c3cccnc3)nn2)c1`, `c1ccc(CSc2ccc(-c3cccnc3)nn2)nc1` is lower in inhibition: 0.64% for the first, -9.97% for the second.

Going from `O=C(CSc1ccc(-c2ccccn2)nn1)c1ccc(F)cc1` to `c1ccc(CSc2ccc(-c3ccccn3)nn2)cc1`, the inhibition rises from -9.8% to -2.51%.

Going from `Clc1ccc(-c2ccc(SCc3ccccn3)nn2)cc1` to `CC(C)N(Cc1nc(-c2ccc(Cl)cc2)no1)Cc1nccn1C`, the inhibition falls from 0.43% to -7.64%.

Compared with `Cc1onc(-c2ccc(Cl)cc2Cl)c1-c1csc(N/N=C/c2ccccc2)n1`, `Fc1ccc(/C=N/n2cnn(Cc3ccccc3Cl)c2=S)cc1` is higher in inhibition: -21.5% for the first, -7.06% for the second.

First: CN(C(=O)c1ccc(NC(=O)Cc2cccc(NC(=O)C3CCCN(C(=O)C4CCCCC4)C3)c2)cc1)C1CCCC1 (configuration not stated)
Second: CCO[C@H]1OC(C(=O)N2CCN(Cc3ccc4c(c3)OCO4)CC2)=C[C@@H](C2CCCCC2)[C@@H]1CCCO
The inhibition of the first is lower: -1.36% for the first, 8.35% for the second.

First: CCS(=O)(=O)N1CCN(S(=O)(=O)c2ccc(S(=O)(=O)NC3CC3)cc2)CC1
Second: Cc1nc2sccn2c(=O)c1S(=O)(=O)N1CCN(c2cccc(C(F)(F)F)c2)CC1
The inhibition of the first is higher: 7.16% for the first, 3.59% for the second.

Going from `CCNC(=S)N1CCN(c2ccccc2OCC)CC1` to `CCOC(=S)SCc1cn2cccc(C)c2n1`, the inhibition rises from 0.76% to 4.77%.

Compared with `CNc1ccc(Oc2nc([N+](=O)[O-])nn2C)cc1`, `O=[N+]([O-])c1ccc2c(c1)c(-c1ccccc1)nc1nncn12` is higher in inhibition: -2.73% for the first, -1.91% for the second.

Going from `O=S(=O)(NCC1COc2ccccc2O1)c1ccc2ccccc2c1` (configuration not stated) to `O=[N+]([O-])c1ccc(-[n+]2c(-c3ccccc3)cc(-c3ccccc3)cc2-c2ccccc2)cc1`, the inhibition falls from 1.74% to 0.94%.

Compared with `O=[N+]([O-])c1nn(-c2ccc3c(c2)OCCO3)n(O)c1=NC1CCCCC1`, `O=[N+]([O-])c1nn(-c2ccc3c(c2)OCCO3)n(O)c1=NC1CCCC1` is higher in inhibition: 9.84% for the first, 15.3% for the second.

Going from `O=[N+]([O-])c1nn(-c2ccccc2)[n+]([O-])c1N1CCN(c2ccccc2)CC1` to `CN=c1c([N+](=O)[O-])nn(-c2ccc3c(c2)OCCO3)n1O`, the inhibition rises from 0.82% to 2.75%.

With `COc1cccc2c(Cl)c(CC=C(Cl)Cl)c(C)nc12` the inhibition was 8.95%.

With `CCOC(=O)C1=C(C)Nc2ncnn2C1c1ccc(N(C)C)cc1` (configuration not stated) the inhibition was 6.88% and -12.7%.
